Experimental data: PubChem BioAssay (EPA / NIEHS)
Results filed as inconclusive are left out. Activity calls are given as the source filed them. How the source made its calls, unless noted: active means hit-call score of the fitted dose curve at least 0.9, where 1 is the maximum; inactive means score below 0.9.

Key:
[1] = ATG_TAL_CIS: Attagene CIS-FACTORIAL HepG2 Assay for human TAL Basal Promoter (AID 2282966); settings: HepG2 Attagene cis-factorial TAL promoter reporter; actives raise or lower the signal;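 further: background control endpoint measuring basal TAL promoter reporter mRNA not a specific factor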
Method in brief: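 Fluorescence of labelled reporter cDNA fragments, resolved by capillary electrophoresis, gave the readout. Human HepG2 liver cells carried transiently transfected cis-element reporter units and were treated for 24 hours; activity was fitted bidirectionally against DMSO.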

[2] = ATG_TGFb_CIS: Attagene CIS-FACTORIAL HepG2 Assay for human Transforming Growth Factor (TGF) (AID 2282967); settings: HepG2 Attagene CIS TGFb reporter, mRNA transcription; actives raise or lower the signal
Method in brief: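 Readout: fluorescently labeled reporter cDNA fragments resolved by capillary electrophoresis after RT-PCR. Transfected HepG2 cells dosed for 24 h; endogenous TF activity at TGFB1-linked cis element; gain or loss fitted relative to DMSO.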

[3] = target: X-box-binding protein 1 (Homo sapiens) (UniProt P17861); test: ATG_Xbp1_CIS: Attagene CIS-FACTORIAL HepG2 Assay for human X-box Binding Protein 1 (XBP1) (AID 2282972); settings: HepG2 XBP1 cis-element reporter, Attagene multiplex; actives raise or lower the signal
Method in brief: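 HepG2 cells transiently transfected with multiple cis-element reporter units report endogenous TF activity; 24 h exposure, then reporter mRNA measured by RT-PCR, 6-FAM labelling, HpaI digestion and capillary electrophoresis. Bidirectional fitting versus DMSO.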

[4] = target: Estrogen-related receptor gamma (Homo sapiens) (UniProt P62508); test: ATG_ERRg_TRANS: Attagene TRANS-FACTORIAL HepG2 Assay for human Estrogen-Related Receptor gamma (ERRg) (AID 2282977; active means hit-call score of the fitted dose curve at least 0.9, where 1 is the maximum;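 further: hits increase reporter signal over DMSO so potencies reflect activators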); settings: HepG2 Attagene TRANS reporter, ERRg transactivation
Method in brief: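 HepG2 cells transiently transfected with multiplexed GAL4-UAS reporter units driven by chimeric NR-Gal4 proteins; 24 h exposure. Reporter mRNA quantified by RT-PCR, fluorescent labelling, HpaI digestion and capillary electrophoresis; gain of signal vs DMSO.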

[5] = target: Oxysterols receptor LXR-alpha (Homo sapiens) (UniProt Q13133); test: ATG_LXRa_TRANS: Attagene TRANS-FACTORIAL HepG2 Assay for human Liver X Receptor alpha (LXRa) (AID 2282980; active means hit-call score of the fitted dose curve at least 0.9, where 1 is the maximum); settings: HepG2 Attagene TRANS reporter, LXRa transactivation
Method in brief: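 Transfect HepG2 with GAL4-UAS multiplex reporter constructs (TRANS format, chimeric receptor-GAL4); treat 24 h; extract RNA, reverse-transcribe, PCR-amplify, FAM-label, HpaI-digest; resolve fragments by capillary electrophoresis. Upward response vs DMSO.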

[6] = target: Oxysterols receptor LXR-beta (Homo sapiens) (UniProt P55055); test: ATG_LXRb_TRANS: Attagene TRANS-FACTORIAL HepG2 Assay for human Liver X Receptor beta (LXRb) (AID 2282981; active means hit-call score of the fitted dose curve at least 0.9, where 1 is the maximum); settings: HepG2 Attagene TRANS GAL4-LXRb reporter, mRNA
Method in brief: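 In this TRANS format, exogenous chimeric NR-Gal4 protein activity, not endogenous factors, drives reporter expression in transfected human HepG2 cells. Exposure lasted 24 h; reporter mRNA was read by fluorescent capillary electrophoresis.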

[7] = target: Hepatocyte nuclear factor 4-alpha (Homo sapiens) (UniProt P41235); test: ATG_HNF4a_TRANS: Attagene TRANS-FACTORIAL HepG2 Assay for human Hepatocyte Nuclear Factor 4 alpha (HNF4a) (AID 2282982; active means hit-call score of the fitted dose curve at least 0.9, where 1 is the maximum); settings: HepG2 HNF4a transactivation reporter, mRNA readout
Method in brief: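 Cells used were human HepG2, transiently carrying GAL4-UAS reporter units read out against exogenous NR-GAL4 chimeras. Reporter transcript levels after 24 h dosing were quantified by fluorescent RT-PCR and capillary electrophoresis.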

[8] = ATG_M_06_TRANS: Attagene TRANS-FACTORIAL HepG2 Assay for M06 Transcription Factor (Internal Marker) (AID 2282983; active means hit-call score of the fitted dose curve at least 0.9, where 1 is the maximum); settings: HepG2 Attagene TRANS M06 internal marker reporter
Method in brief: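 Transfect HepG2 with MRTUs → dose compounds 24 h → isolate RNA, oligo(dT) RT → PCR with reporter primers → 6-FAM primer extension → HpaI digest → CE fragment analysis. Positive direction vs DMSO.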

[9] = target: Nuclear receptor subfamily 4 group A member 2 (Homo sapiens) (UniProt P43354); test: ATG_NURR1_TRANS: Attagene TRANS-FACTORIAL HepG2 Assay for human Nuclear Receptor Related Protein 1 (NURR1) (AID 2282985; active means hit-call score of the fitted dose curve at least 0.9, where 1 is the maximum); settings: HepG2 Attagene TRANS reporter, mRNA readout
Method in brief: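 After 24 h chemical dosing, total RNA from transiently transfected HepG2 cells was reverse-transcribed and reporter cDNA PCR-amplified, FAM-labelled and analysed by capillary electrophoresis. Activity fitted in positive direction, DMSO as negative control.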

[10] = target: Transcriptional activator Myb (Homo sapiens) (UniProt P10242); test: ATG_Myb_CIS: Attagene CIS-FACTORIAL HepG2 Assay for human Myeloblastosis (Myb) Proto-Oncogene Transcription Factor (AID 2282986); settings: HepG2 Attagene CIS-FACTORIAL Myb reporter transcription; actives raise or lower the signal
Method in brief: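 HepG2, transient MRTU transfection (cis-element promoters, endogenous TF activity), 24 h compound exposure. Readout: reporter mRNA via RT-PCR, 6-FAM labeling, HpaI digest, capillary electrophoresis. Gain/loss fit vs DMSO.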

[11] = target: Nuclear respiratory factor 1 (Homo sapiens) (UniProt Q16656); test: ATG_NRF1_CIS: Attagene CIS-FACTORIAL HepG2 Assay for human Nuclear Respiratory Factor 1 (NRF1) Orphan Gene (AID 2282987); settings: HepG2 NRF1 cis-element reporter, Attagene multiplex; actives raise or lower the signal
Method in brief: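 Endogenous NRF1-driven reporter transcription measured in transiently transfected human HepG2 liver cells. Readout: reporter mRNA by RT-PCR and capillary electrophoresis with fluorescence detection, 24 h post-dosing. Gain or loss of signal fitted relative to DMSO baseline.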

[12] = ATG_NFI_CIS: Attagene CIS-FACTORIAL HepG2 Assay for human Nuclear Factor I (NFI) (AID 2282989); settings: HepG2 cis-regulatory reporter, NFI response element transcription; actives raise or lower the signal
Method in brief: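 Read-out: reporter mRNA via RT-PCR plus capillary electrophoresis with fluorescence detection. Transiently transfected HepG2 (endogenous TF activity on cis promoters), 24 h compound exposure; gain or loss of signal fitted against DMSO.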

[13] = target: Myc proto-oncogene protein (Homo sapiens) (UniProt P01106); test: ATG_Myc_CIS: Attagene CIS-FACTORIAL HepG2 Assay for human Myelocytomatosis (Myc) Proto-Oncogene Transcription Factor (AID 2282990); settings: HepG2, Attagene cis-reporter transcription factor activity; actives raise or lower the signal
Method in brief: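 HepG2 cells transiently transfected with multiple cis-promoter-driven reporter transcription units, so endogenous TF activity is read. After 24 h compound exposure, reporter mRNA was quantified by RT-PCR, 6-FAM labelling, HpaI digestion and capillary electrophoresis; bidirectional fit versus DMSO.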

[14] = ATG_VDRE_CIS: Attagene CIS-FACTORIAL HepG2 Assay for human Vitamin D Receptor Element (VDRE) (AID 2282968); settings: HepG2 VDRE cis-reporter transcription, actives raise or lower the signal
Method in brief: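 RT-PCR/CE readout of reporter mRNA; HepG2, transient transfection, 24 h dosing; DMSO baseline; bidirectional analysis.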

[15] = target: Nuclear receptor subfamily 1 group I member 3 (Homo sapiens) (UniProt Q14994); test: ATG_CAR_TRANS: Attagene TRANS-FACTORIAL HepG2 Assay for human Constitutive Androstane Receptor (CAR) (AID 2282969; active means hit-call score of the fitted dose curve at least 0.9, where 1 is the maximum;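 further: activators raise reporter mRNA above DMSO so AC50 marks induction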); settings: HepG2 Attagene TRANS-FACTORIAL CAR reporter
Method in brief: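 HepG2 cells transiently transfected with multiplexed GAL4-UAS reporter units expressing chimeric NR-Gal4 proteins; compound exposure 24 h. Reporter mRNA measured by RT-PCR, 6-FAM labelling, HpaI digestion and capillary electrophoresis; gain-of-signal fitted against DMSO baseline.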

[16] = target: Estrogen receptor (Homo sapiens) (UniProt P03372); test: ATG_ERa_TRANS: Attagene TRANS-FACTORIAL HepG2 Assay for human Estrogen Receptor alpha (ERa) (AID 2282970; active means hit-call score of the fitted dose curve at least 0.9, where 1 is the maximum); settings: HepG2 Attagene TRANS ERa GAL4 reporter, mRNA
Method in brief: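 Human liver HepG2, transient transfection of multiple GAL4-UAS reporter units; TRANS format (exogenous NR-Gal4 chimera). 24 h dosing. Readout: reporter mRNA, RT-PCR, 6-FAM primer extension, HpaI digest, capillary electrophoresis. Positive direction vs DMSO.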

[17] = ATG_M_19_TRANS: Attagene TRANS-FACTORIAL HepG2 Assay for M19 Transcription Factor (Internal Marker) (AID 2282974; active means hit-call score of the fitted dose curve at least 0.9, where 1 is the maximum); settings: HepG2 Attagene TRANS-FACTORIAL M19 internal marker reporter
Method in brief: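 24 h chemical exposure of transiently transfected HepG2 (MRTU library). RNA → oligo(dT) RT → PCR → 6-FAM labelling → HpaI cut → CE fluorescence. Positive-direction fit vs DMSO baseline; background internal-marker readout.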

[18] = target: Bile acid receptor (Homo sapiens) (UniProt Q96RI1); test: ATG_FXR_TRANS: Attagene TRANS-FACTORIAL HepG2 Assay for Farnesoid X Receptor (FXR) (AID 2282979; active means hit-call score of the fitted dose curve at least 0.9, where 1 is the maximum;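 further: hits raise reporter mRNA above DMSO so AC50 marks FXR activation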); settings: HepG2 Attagene TRANS FXR-GAL4 reporter transcription
Method in brief: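 Transient transfection of HepG2 with multiplexed GAL4-UAS reporter units; exogenous FXR-GAL4 chimera. Dose 24 h → TriZol RNA → oligo(dT) RT → PCR, 6-FAM primer extension, HpaI cut → CE. Gain vs DMSO.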

[19] = target: Glucocorticoid receptor (Homo sapiens) (UniProt P04150); test: ATG_GR_TRANS: Attagene TRANS-FACTORIAL HepG2 Assay for human Glucocorticoid Receptor (GR) (AID 2282978; active means hit-call score of the fitted dose curve at least 0.9, where 1 is the maximum;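 further: activators score as hits since higher reporter transcript over DMSO is fitted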); settings: HepG2 Attagene TRANS GR reporter, mRNA transcription
Method in brief: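 Transient MRTU transfection of HepG2 (GAL4-UAS reporters, exogenous NR-GAL4 chimeras), 24 h dosing. Readout: reporter transcript via RT-PCR + capillary electrophoresis fluorescence. Positive direction vs DMSO baseline.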

[20] = ATG_M_32_TRANS: Attagene TRANS-FACTORIAL HepG2 Assay for M32 Transcription Factor (Internal Marker) (AID 2282984; active means hit-call score of the fitted dose curve at least 0.9, where 1 is the maximum;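 further: transcript level of a background control reporter unit measured by RT-PCR and capillary electrophoresis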); settings: HepG2 Attagene TRANS M32 internal marker reporter
Method in brief: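 Human hepatoma HepG2, transient MRTU transfection, 24 h treatment. RNA → RT-PCR → fluorescent primer extension → HpaI digest (2 h, 37 C) → CE. Positive-direction fit vs DMSO.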

Measured: outcome

Nuclear receptor subfamily 4 group A member 2 (Homo sapiens), sequence (P43354 whole entry, looked up): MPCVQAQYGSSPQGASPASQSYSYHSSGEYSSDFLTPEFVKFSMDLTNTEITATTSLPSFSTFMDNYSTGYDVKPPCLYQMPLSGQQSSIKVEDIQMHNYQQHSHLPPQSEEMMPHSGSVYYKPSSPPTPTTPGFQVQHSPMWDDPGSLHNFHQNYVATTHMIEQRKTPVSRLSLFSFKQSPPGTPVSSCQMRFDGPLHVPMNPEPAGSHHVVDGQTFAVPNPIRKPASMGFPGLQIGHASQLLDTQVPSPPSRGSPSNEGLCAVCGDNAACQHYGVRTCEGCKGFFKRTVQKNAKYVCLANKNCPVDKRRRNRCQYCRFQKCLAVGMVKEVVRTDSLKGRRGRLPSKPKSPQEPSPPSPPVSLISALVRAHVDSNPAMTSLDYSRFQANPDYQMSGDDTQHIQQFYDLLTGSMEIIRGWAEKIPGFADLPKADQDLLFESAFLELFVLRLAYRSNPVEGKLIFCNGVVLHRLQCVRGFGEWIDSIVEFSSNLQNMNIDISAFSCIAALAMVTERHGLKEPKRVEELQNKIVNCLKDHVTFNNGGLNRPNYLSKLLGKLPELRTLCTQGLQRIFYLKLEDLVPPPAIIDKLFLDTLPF
X-box-binding protein 1 (Homo sapiens), sequence (P17861 whole entry, looked up): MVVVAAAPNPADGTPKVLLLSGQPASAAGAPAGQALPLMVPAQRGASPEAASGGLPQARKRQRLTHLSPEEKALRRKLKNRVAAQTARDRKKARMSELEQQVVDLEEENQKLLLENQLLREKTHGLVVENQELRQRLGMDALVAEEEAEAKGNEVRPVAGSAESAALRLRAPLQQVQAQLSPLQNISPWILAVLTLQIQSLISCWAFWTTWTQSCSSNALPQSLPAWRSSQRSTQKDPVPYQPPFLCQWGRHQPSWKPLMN
Nuclear respiratory factor 1 (Homo sapiens), sequence (Q16656 whole entry, looked up): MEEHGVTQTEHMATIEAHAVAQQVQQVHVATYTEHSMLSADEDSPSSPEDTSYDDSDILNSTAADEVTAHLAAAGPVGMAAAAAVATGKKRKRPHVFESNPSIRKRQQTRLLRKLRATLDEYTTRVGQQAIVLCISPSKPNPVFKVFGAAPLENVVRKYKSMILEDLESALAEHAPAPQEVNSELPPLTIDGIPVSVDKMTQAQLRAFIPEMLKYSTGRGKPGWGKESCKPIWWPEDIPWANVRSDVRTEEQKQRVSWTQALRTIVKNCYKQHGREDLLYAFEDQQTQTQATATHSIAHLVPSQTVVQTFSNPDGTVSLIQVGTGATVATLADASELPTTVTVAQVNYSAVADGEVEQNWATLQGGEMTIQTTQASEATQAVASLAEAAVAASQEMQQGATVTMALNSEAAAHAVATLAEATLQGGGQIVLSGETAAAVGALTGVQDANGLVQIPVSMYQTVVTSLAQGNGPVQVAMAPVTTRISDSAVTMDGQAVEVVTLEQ
Transcriptional activator Myb (Homo sapiens), sequence (P10242 whole entry, looked up): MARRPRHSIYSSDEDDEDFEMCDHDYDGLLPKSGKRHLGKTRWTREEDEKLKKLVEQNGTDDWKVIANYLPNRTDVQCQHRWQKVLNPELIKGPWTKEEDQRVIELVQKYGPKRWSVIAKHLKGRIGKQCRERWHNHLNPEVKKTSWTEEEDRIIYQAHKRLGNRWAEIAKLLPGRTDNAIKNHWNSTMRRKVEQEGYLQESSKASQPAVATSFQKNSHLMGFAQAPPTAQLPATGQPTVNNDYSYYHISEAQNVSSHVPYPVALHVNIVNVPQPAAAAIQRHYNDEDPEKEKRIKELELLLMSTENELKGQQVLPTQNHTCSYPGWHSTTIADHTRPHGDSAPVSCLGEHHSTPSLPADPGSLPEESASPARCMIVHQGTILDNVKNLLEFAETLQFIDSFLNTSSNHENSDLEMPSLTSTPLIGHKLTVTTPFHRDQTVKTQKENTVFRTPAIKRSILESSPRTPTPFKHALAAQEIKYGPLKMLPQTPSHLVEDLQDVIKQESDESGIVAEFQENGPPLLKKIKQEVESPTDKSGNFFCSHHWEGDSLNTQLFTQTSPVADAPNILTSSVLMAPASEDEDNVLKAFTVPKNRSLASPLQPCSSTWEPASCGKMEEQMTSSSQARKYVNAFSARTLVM
Myc proto-oncogene protein (Homo sapiens), sequence (P01106 whole entry, looked up): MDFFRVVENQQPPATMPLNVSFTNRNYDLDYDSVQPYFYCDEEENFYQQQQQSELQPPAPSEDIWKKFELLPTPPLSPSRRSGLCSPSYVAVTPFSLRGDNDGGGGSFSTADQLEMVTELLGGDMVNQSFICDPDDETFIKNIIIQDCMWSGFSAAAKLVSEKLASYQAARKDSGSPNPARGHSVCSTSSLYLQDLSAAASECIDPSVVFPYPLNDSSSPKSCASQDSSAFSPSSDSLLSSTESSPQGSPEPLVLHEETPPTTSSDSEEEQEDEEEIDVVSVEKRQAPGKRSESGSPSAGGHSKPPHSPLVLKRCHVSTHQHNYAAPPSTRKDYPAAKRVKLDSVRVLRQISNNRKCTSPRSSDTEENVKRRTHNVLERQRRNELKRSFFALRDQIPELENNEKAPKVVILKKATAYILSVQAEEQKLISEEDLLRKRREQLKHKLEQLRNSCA
Oxysterols receptor LXR-alpha (Homo sapiens), sequence (Q13133 whole entry, looked up, the tested form may be a part): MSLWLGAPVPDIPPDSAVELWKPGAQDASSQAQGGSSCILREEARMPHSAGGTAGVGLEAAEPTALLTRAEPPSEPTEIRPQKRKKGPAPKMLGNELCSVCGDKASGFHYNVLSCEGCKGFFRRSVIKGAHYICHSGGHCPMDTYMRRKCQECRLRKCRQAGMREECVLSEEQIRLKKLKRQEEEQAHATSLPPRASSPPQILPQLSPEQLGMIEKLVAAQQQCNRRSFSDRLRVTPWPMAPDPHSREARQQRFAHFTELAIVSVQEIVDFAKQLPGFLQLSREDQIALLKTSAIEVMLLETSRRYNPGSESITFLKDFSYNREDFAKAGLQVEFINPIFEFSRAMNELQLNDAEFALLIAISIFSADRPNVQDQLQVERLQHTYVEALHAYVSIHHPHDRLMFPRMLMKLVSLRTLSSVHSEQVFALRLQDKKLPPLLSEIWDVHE
Estrogen receptor (Homo sapiens), sequence (P03372 whole entry, looked up, the tested form may be a part): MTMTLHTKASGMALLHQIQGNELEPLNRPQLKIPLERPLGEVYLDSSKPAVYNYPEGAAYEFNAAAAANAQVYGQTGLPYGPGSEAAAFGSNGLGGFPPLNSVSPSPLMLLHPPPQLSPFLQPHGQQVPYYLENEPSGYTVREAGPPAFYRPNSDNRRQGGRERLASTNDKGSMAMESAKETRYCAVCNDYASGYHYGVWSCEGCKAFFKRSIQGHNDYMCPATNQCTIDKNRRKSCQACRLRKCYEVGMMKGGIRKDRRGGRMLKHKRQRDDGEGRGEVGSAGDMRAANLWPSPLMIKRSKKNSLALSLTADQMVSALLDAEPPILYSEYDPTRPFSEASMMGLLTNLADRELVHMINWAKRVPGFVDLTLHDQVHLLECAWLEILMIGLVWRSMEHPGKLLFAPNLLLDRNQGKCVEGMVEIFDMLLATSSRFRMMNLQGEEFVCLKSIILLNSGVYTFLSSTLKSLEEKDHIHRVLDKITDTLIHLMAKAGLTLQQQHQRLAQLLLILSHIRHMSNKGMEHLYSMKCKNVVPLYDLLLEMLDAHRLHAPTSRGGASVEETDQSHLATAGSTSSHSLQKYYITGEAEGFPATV
Oxysterols receptor LXR-beta (Homo sapiens), sequence (P55055 whole entry, looked up, the tested form may be a part): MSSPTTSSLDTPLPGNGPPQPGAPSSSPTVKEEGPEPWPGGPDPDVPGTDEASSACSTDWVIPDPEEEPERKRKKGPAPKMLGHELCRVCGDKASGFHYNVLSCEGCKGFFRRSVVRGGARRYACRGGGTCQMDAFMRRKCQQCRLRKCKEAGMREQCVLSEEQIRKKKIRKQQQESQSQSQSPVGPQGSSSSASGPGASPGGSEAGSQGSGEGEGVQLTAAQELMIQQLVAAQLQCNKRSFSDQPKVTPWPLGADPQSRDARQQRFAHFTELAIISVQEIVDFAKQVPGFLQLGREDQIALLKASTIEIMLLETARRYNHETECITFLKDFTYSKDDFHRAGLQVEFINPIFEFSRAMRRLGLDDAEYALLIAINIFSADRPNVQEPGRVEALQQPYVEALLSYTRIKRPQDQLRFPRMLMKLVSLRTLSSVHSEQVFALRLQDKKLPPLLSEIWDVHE
Bile acid receptor (Homo sapiens), sequence (Q96RI1 whole entry, looked up, the tested form may be a part): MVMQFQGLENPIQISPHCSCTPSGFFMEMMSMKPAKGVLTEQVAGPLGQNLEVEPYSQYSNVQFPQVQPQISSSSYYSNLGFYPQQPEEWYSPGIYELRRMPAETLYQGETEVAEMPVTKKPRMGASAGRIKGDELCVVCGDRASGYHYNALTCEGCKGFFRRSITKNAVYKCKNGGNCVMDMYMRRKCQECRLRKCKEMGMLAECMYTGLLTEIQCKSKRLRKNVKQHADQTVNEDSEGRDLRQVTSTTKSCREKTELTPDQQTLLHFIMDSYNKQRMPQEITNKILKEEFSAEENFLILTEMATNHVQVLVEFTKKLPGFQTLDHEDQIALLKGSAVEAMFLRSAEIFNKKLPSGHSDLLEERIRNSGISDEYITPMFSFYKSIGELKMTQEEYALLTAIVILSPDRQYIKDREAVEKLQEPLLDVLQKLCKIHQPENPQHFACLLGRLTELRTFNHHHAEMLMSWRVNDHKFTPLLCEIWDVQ
Nuclear receptor subfamily 1 group I member 3 (Homo sapiens), sequence (Q14994 whole entry, looked up, the tested form may be a part): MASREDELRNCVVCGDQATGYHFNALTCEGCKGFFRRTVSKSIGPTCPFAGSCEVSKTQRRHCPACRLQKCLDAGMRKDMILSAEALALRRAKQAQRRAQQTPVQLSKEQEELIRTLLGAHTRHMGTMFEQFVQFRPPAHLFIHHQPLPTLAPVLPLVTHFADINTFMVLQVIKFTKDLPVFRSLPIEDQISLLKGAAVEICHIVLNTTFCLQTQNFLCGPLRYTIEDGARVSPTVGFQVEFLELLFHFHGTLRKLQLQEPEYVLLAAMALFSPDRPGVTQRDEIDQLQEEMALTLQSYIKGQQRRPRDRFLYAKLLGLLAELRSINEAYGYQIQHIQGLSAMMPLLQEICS

NC=O
inactive: [1] | [2] | [3] | [4] | [5] | [6] | [7] | [8] | [9] | [10] | [11] | [12] | [13]

COC(=O)CCC(=O)OC
inactive: [2] | [14] | [15] | [16] | [3] | [17] | [18] | [10] | [11] | [12] | [13]

O=C(O)c1[nH]n(-c2ccc(S(=O)(=O)O)cc2)c(=O)c1N=Nc1ccc(S(=O)(=O)O)cc1
inactive: [1] | [2] | [16] | [3] | [8] | [10] | [11] | [12] | [13]

CC(C)NCC(O)c1ccc(O)c(O)c1 (stereo unspecified)
inactive: [1] | [2] | [3] | [5] | [8] | [9] | [10] | [11] | [12] | [13]

CN(C)CCCN1c2ccccc2Sc2ccc(Cl)cc21
inactive: [1] | [2] | [3] | [19] | [18] | [6] | [8] | [20] | [9] | [10] | [11] | [12] | [13]
